From PubChem BioAssay
gsp antag: antagonists of gsp mutant (McCune-Albright syndrome). Potency, µM (titrated, usually from 76.9 µM), for the others: at the top dose activity change, negative = inhibition, hits mostly inhibitors. gsp-mutant cells, cAMP HTRF, 30 min. actives 0.4% (n = 340,000). AID 624288; calls by dose curve; cell line not stated here;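 further: intracellular cAMP measured with PDE inhibitor Ro 20-1724 present during compound exposure; potency means the concentration at half of the fitted maximal effect; on the % scale 0 is the no-effect control and ±100 the full control effect; nearly all actives have a fitted effect of over 65% in size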
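G418-selected cells were plated in DMEM/10% FBS for 16-24 h at 37C, then treated with compounds plus the PDE inhibitor […] (300 uM solution added) for 30 min at 37C. Intracellular cAMP was measured by HTRF after 30 min lysis at room temperature.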
S-ASM inh: human S-ASM enzyme inhibition; placental ASM, HMU-PC fluorogenic substrate, 60 min; actives 0.006% (n = 340,000); Potency, µM (titrated, usually from 57.5 µM), for inactives: at the highest dose activity change, negative = inhibition, hits mostly inhibitors; active means well fitted inhibition curve with a large enough effect; inconclusive means small, poorly fitted or top-dose-only effect; inactive means no such curve, though single readings can be large or run the other way; further: potency means the concentration at half of the fitted maximal effect
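Human placenta-derived ASM enzyme was preincubated with compound for 10 minutes at room temperature, then given fluorogenic substrate HMU-PC0 (9 uM final) for 60 minutes at 37 °C; a pH 10 stop preceded fluorescence reading at Ex 386/Em 447 nm.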
gsp agonist: agonists of gsp mutant (McCune-Albright syndrome); actives 0.13% (n = 340,000); Potency, µM (doses to about 76.9 µM), for the others: top-dose activation (cAMP increase), actives largely listed as activators; gsp mutant cells, cAMP HTRF, 30 min; active means well fitted activation curve with a large enough effect; inconclusive means small, poorly fitted or top-dose-only effect, or another doubt; inactive means no such curve, though single readings can be large or run the other way; cell line not stated here;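 further: phosphodiesterase inhibitor Ro 20-1724 added with compounds to block cAMP breakdown; potency means the concentration at half of the fitted maximal effect; nearly all actives have a fitted effect of over 60% in size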
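Cells stably selected in G418 were plated at 2000/well, grown 16-24 hr, then given compounds in DMSO with the PDE inhibitor […] (300 uM solution added) for 30 min at 37C; cAMP was read by HTRF.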
TSHR antag: antagonists of human thyroid stimulating hormone receptor | P16473 | activity change, negative = inhibition, % at 11.5 µM | TSHR-expressing cells, TSH-stimulated cAMP HTRF, 2 h; active compounds read low | actives 0.2% (n = 330,000);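 active means activity change below a set negative limit, meaning inhibition stronger than a set level, cut at about -70% in these data; inconclusive means activity change between two set negative limits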; further: on the % scale 0 is the no-effect control and ±100 the full control effect
Target sequence (P16473 whole entry, looked up): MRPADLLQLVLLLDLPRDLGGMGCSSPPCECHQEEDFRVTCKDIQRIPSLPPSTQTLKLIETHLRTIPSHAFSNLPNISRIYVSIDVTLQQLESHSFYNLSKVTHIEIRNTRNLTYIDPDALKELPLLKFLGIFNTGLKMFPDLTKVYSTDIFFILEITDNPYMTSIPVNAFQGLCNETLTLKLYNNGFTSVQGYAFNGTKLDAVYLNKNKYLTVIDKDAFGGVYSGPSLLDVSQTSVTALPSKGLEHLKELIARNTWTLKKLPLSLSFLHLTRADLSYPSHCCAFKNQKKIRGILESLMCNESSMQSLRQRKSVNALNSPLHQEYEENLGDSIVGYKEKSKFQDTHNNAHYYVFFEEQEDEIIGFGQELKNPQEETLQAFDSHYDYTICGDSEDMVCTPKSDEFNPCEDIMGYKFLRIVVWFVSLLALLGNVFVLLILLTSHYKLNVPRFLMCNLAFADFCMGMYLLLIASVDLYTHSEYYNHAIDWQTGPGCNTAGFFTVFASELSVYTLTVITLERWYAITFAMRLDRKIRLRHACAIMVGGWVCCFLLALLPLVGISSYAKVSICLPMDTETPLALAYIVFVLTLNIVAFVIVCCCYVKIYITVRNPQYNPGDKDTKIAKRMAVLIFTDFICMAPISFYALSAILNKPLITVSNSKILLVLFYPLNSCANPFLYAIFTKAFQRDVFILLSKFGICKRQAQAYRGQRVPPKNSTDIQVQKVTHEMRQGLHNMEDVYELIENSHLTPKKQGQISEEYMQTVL
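Cell-based HTRF cAMP assay; TSHR cells + compound, TSH EC80 (4nM final), 2 h, 37 deg C. Lysis with anti-cAMP cryptate and cAMP-d2, 30 min RT, read 665/620 nm.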
* hit, by the source's call; i = inactive; ? = inconclusive; / = not tested or not shown; [ ] = another dose, or the depositor's remark. Rows were chosen to be rich in hits. Some 0.63% of all compounds tested hit in one or more screens of this group.

SMILES	gsp antag	S-ASM inh	gsp agonist	TSHR antag
Cc1ccc(C(=O)Nc2nc(=O)n(C(=O)c3ccccc3C)s2)cc1	40µM*	0%	1%	14
Fc1ccc2[nH]c3c(N4CCN(c5ccccc5)CC4)ncnc3c2c1	?	-18%	17%	-89*
Cc1c(CCC(=O)O)c(=O)oc2cc3occ(-c4ccc(Cl)cc4)c3cc12	-32%	15%[11.5 µM]	26%	-13
CCC(C(=O)Nc1nccs1)(C(F)(F)F)C(F)(F)F	32µM*	0%	5%	-12
COc1ccc(NC(=O)CCNS(=O)(=O)c2ccc3c(c2)CC(C)N3C(C)=O)cc1 (stereo unspecified)	0%	3%	-6%	-92*
CC(=O)Nc1cc(C(=O)N2CCCC2)ccc1Sc1ccc(C)cc1	20µM*	-1%	17%	-4
Cc1cc(C)cc(C(=O)NC(CC(N)=O)c2ccc(NCCN3CCCC3)c([N+](=O)[O-])c2)c1 (stereo unspecified)	7%	4%	/	-89*
COc1ccc2[nH]c3c(N4CCc5ccccc5C4)ncnc3c2c1	-13%	101%	-1%[15.4 µM]	-21
Cc1oc(-c2cc(F)ccc2F)nc1CN1CCN(c2ncnc3ccccc23)CC1	?	9%	6%	-26
Cc1ccc(S(=O)(=O)/N=C2/NC(=O)/C(=C/c3ccc(Br)o3)S2)cc1	-12%	44%	-86%	-25
Cc1ccc(S(=O)(=O)N2[C@@H](c3ccccc3F)C(C(=O)O)=CC[C@H]2c2ccc(Cl)c(Cl)c2)cc1	-12%	0%	-17%	-92*
CC(C)[C@H](NC(=O)c1cccc(S(=O)(=O)N2CCOCC2)c1)C(=O)OCC(=O)Nc1cccc(Br)c1	-29%	-11%	-2%	/
COCCCN1C(=O)C(=O)/C(=C(/O)c2ccc(S(=O)(=O)N3CCCCC3)cc2)C1c1ccc(O)cc1 (stereo unspecified)	8%	-10%	-48%	-40
COc1ccc(OC)c(/C=C2\S/C(=N/NC(=O)c3ccc4ccccc4c3)NC2=O)c1	4%	/	24%[15.4 µM]	-19
Cc1ccccc1OCC(=O)NNC(=O)C1CCN(c2ncnc3sc(C)c(C)c23)CC1	35µM*	-3%	0%	-26
Cc1ccc(S(=O)(=O)N2[C@@H](c3ccccc3)C(C(=O)O)=CC[C@H]2c2ccc(Cl)c(Cl)c2)cc1	-16%	-4%	21%	-11
CC(C)(C)SCCNC(=O)CN1C(=O)c2cccc3cccc1c23	-1%	47%	3%	-6
O=C(OCc1cc(=O)n2cc(Br)ccc2n1)C1COc2ccccc2O1 (stereo unspecified)	-4%	0%	10µM*	0
O=S1(=O)C=C(Sc2nc3cc(Cl)ccc3o2)c2ccccc21	10%	-1%	6%	-78*
O=C(O)CC1S/C(=N/N=C/c2ccc(-c3ccccc3[N+](=O)[O-])o2)NC1=O (stereo unspecified)	-3%	-2%	0%	-1
COc1ccc(OC)c(-c2cc(C3CCN(c4cc(Cl)nc(N)n4)CC3)[nH]n2)c1	35µM*	-17%	-65%	-3
CC1Cc2cc(/C(O)=C3\C(=O)C(=O)N(Cc4ccncc4)C3c3ccccc3F)ccc2O1 (stereo unspecified)	7%	-1%	3.2µM*	1
Cc1ccc(-c2ccc(/C=N/N=C3/NC(=O)C(CC(=O)O)S3)o2)c([N+](=O)[O-])c1 (stereo unspecified)	5%	-3%	-33%	-72*
CCOc1ccccc1N1CCN(C(=O)c2cc(-c3cc(OC)ccc3OC)nc3ccccc23)CC1	14µM*	-2%	23%	-22
COc1ccccc1NS(=O)(=O)c1cc(C)ccc1C	6.3µM*	-1%	-21%	-12
SMILES	gsp antag	S-ASM inh	gsp agonist	TSHR antag
CC(C)(C)NS(=O)(=O)c1ccc(/C=C/C(=O)O)cc1	4%	0%	0%	15
O=C(CCNS(=O)(=O)c1ccc(Br)cc1)NC1CCCCC1	-3%	-2%	-5%	35
Cc1nc(NC(=O)CSc2nnc(C3CC3)n2C)sc1C	-18%	-1%	6%[15.4 µM]	10
COc1ccc(CCNC(=O)c2nnn(CC(=O)Nc3ccc(C)cc3C)c2N)cc1OC	22%	-1%	30%	-82*
COc1cc(/C=C(\C#N)c2nc3ccc(C)cc3[nH]2)cc([N+](=O)[O-])c1O	25µM*	?	-35%	-4
CC1CCC(NC(=O)CCS(=O)(=O)c2ccc3c(c2)CC(C)N3C(=O)C2CC2)CC1 (stereo unspecified)	-4%	-2%	22%	13
O=C(Cc1nn[nH]n1)c1ccccc1O	-7%	-5%	-33%	-5
Cc1cccc(C)c1NC(=O)/C(=C/c1ccco1)c1ccccc1	-10%	5%	-15%	0
Cn1nc([N+](=O)[O-])c(C(C#N)c2ccccn2)c(Cl)c1=O (stereo unspecified)	-5%	-1%	10%	9
COc1ccccc1OCC(=O)c1[nH]c(C)c(C(C)=O)c1C	25µM*	-2%	2%	-23
O=C(CN1C(=O)c2ccc(Br)cc2C1=O)NCC1CCCO1 (stereo unspecified)	13%	0%	7.1µM*	41
OCC[C@H]1C[C@@H](O)[C@H](O)[C@@]2(CCc3ccccc3O2)O1	4%	5%	/	0
CN(Cc1ccccc1)C(=O)c1ccc(NC(=O)Cc2cccc(NC(=O)C3CCCN(C(=O)C4CCCCC4)C3)c2)cc1 (stereo unspecified)	-2%	-9%	/	10
Cc1nn(C)c(C)c1C1Nc2ccccc2C(=O)N1O (stereo unspecified)	4%	-2%	11%	5
COC(=O)c1ccc(NC(=O)c2ccc3c(c2)C(=O)N(Cc2cccnc2)C3=O)cc1	40µM*	-10%	1%	-19
CCOC(=O)C1=C(C)N(CCCC(=O)O)C(=O)NC1c1ccccc1Cl (stereo unspecified)	7%	-6%	/	/
C=CCSc1nsc(NC(=O)Nc2ccc(F)cc2)n1	-35%	?	-19%	-82*
CCCC(=O)c1cc2c(cc1NC(=O)c1ccccc1F)OCCO2	?	16%	35%	3
CC(C)(C)c1ccc(C(=O)CCC(=O)OCC(=O)NCCc2ccc(S(N)(=O)=O)cc2)cc1	32µM*	5%	1%	-6
O=C(O)c1cccc(Nc2nc(-c3cc4ccccc4oc3=O)cs2)c1	35µM*	19%	5%[15.4 µM]	-19
CC(=O)C1=C(O)C(=O)N(c2ccccn2)C1c1ccccc1[N+](=O)[O-] (stereo unspecified)	0%	1%	-2%	-6
CC(=O)N1CCN(S(=O)(=O)c2cccc(C(=O)N3CCN(S(=O)(=O)c4c(C)c(C)cc(C)c4C)CC3)c2)CC1	/	/	-67%	/
Cc1cccc(NC(=O)CSc2nc(-c3ccco3)nc3cc(=O)[nH]n23)c1	/	/	/	-14
COc1ccc(CCNC(=O)CCn2c(=O)c3cccn3c3cccnc32)cc1OC	13%	1%	?	-2
COCCNCCOc1ccc(C)cc1[N+](=O)[O-]	50µM*	2%	-5%	17
Cc1ncc(CO)c2c1Oc1nc(-c3ccccc3F)nc(SCC(=O)N(C)c3ccccc3)c1C2	40µM*	1%	-23%	0
O=C(CSc1ccc2nnc(-c3ccccn3)n2n1)Nc1ccccc1	14%	-1%	-20%[15.4 µM]	9
